Test systems include HCT-15 colon; HT29 colon; SNB-75 CNS; SNB-19 CNS; U251 CNS; PC-3 prostate; SK-MEL-5 melanoma; UACC-62 melanoma; LOX IMVI melanoma; SK-MEL-28 melanoma; SK-MEL-2 melanoma; EKVX NSCLC; SN12C renal; UO-31 renal; TK-10 renal; ACHN renal; CAKI-1 renal; A498 renal; CCRF-CEM leukemia; MOLT-4 leukemia.
What all share (experiment): NCI-60 one-dose screen, 48 h (100 = growth as untreated, 0 = no growth, -100 = all killed)
What all share (conditions): 10 µM unless noted

The structures appear in SMILES notation. The panel holds about 83,000 compounds, 20% with a hit somewhere; the sample as a whole holds those more often.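 Activity criterion: percent growth below 10, measured after cells in 96-well plates were exposed to a single compound concentration for 48 hours.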 A number with no mark means an inactive call. Activity calls are given as the source filed them.

For `Nc1ccc(-c2nc3ccc4[nH]ncc4c3c3c2CCCC3)cc1F`, the growth in the test with HCT-15 colon is 15.5%; in the test on HT29 colon it was 28%; in the test on SNB-75 CNS, 19.3%; with SNB-19 CNS, 41.9%; in the test on U251 CNS it was 26.8%; with PC-3 prostate, 27.7%. Besides, the growth was 4.72% (active) with SK-MEL-5 melanoma; 14.5% in the test on UACC-62 melanoma; 29.4% with LOX IMVI melanoma; 34.4% in the test with SK-MEL-28 melanoma; 6.74% (active) in the test on SK-MEL-2 melanoma; 33.5% with EKVX NSCLC. The growth in the test with SN12C renal was 27.3%; in the test with UO-31 renal it was -4.24% (active); in the test with TK-10 renal, 22.1%; with ACHN renal, 11.6%; in the test on CAKI-1 renal, 7.39% (active); with A498 renal, -0.345% (active). Further, the growth in the test with CCRF-CEM leukemia was 20.5%; in the test on MOLT-4 leukemia, 18.5%.

`CCCCC1=C(Br)C(=O)c2nc(C)ccc2C1=O`: the growth with HCT-15 colon is 95.5%; in the test on HT29 colon, 107%; in the test with SNB-75 CNS, 84.4%; in the test on SNB-19 CNS, 92.5%; in the test with U251 CNS, 89.6%; with PC-3 prostate, 80.3%. For the same compound, the growth in the test with SK-MEL-5 melanoma was 92.6%; with UACC-62 melanoma, 84.9%; with LOX IMVI melanoma, 89.1%; in the test on SK-MEL-28 melanoma, 105%; in the test with SK-MEL-2 melanoma, 109%; in the test on EKVX NSCLC, 92.7%. Moreover, the growth is 91.6% with SN12C renal; 70.8% with UO-31 renal; 115% with TK-10 renal; 57.1% in the test with ACHN renal; 85.9% with CAKI-1 renal; 93.8% in the test with A498 renal. Besides, the growth in the test with CCRF-CEM leukemia is 30.9%; in the test on MOLT-4 leukemia, 21.3%.

Turning to `CC(=NCc1ccccc1)c1ccc(O)cc1O`, the growth in the test with HCT-15 colon was 101%; in the test on HT29 colon it was 104%; with SNB-75 CNS, 83.2%; with SNB-19 CNS it was 103%; in the test with U251 CNS, 101%; in the test with PC-3 prostate, 81.7%. Besides, the growth was 95% with SK-MEL-5 melanoma; 88.1% with UACC-62 melanoma; 94.1% with LOX IMVI melanoma; 103% in the test with SK-MEL-28 melanoma; 107% in the test on SK-MEL-2 melanoma; 111% in the test with EKVX NSCLC. Also, the growth with SN12C renal is 91.8%; in the test on UO-31 renal it was 81.7%; in the test with TK-10 renal, 92.8%; with ACHN renal, 96.6%; with CAKI-1 renal, 107%; with A498 renal it was 100%. Moreover, the growth is 85% in the test with CCRF-CEM leukemia and 89.7% with MOLT-4 leukemia.

Turning to `C=C(C)[C@@H]1CC[C@]2(C(=O)O)CC[C@]3(C)[C@H](CC[C@@H]4[C@@]5(C)CCC(N)C(C)(C)[C@@H]5CC[C@]43C)[C@@H]12` (stereo not given in full), the growth was 29.4% in the test with HCT-15 colon; -13.6% (active) with HT29 colon; 95.8% in the test on SNB-75 CNS; 28.1% in the test on SNB-19 CNS; 5.5% (active) with U251 CNS; 66.5% in the test on PC-3 prostate. Further, the growth in the test with SK-MEL-5 melanoma is 61%; in the test with UACC-62 melanoma, -51.7% (active); in the test on LOX IMVI melanoma, -51.1% (active); with SK-MEL-28 melanoma, -70.2% (active); in the test on SK-MEL-2 melanoma, 93%; in the test on EKVX NSCLC, 67.6%. The growth with SN12C renal was -7.83% (active); with UO-31 renal it was 63.4%; with TK-10 renal, 47.8%; in the test with ACHN renal it was 8.7% (active); in the test with CAKI-1 renal, 48.6%; in the test on A498 renal, 78.1%. In addition, the results for the growth with CCRF-CEM leukemia and in the test with MOLT-4 leukemia were -8.42% (active) and 25.7%, respectively.

Consider `COc1cc(CNC(=O)CCCC/C=C/C(C)C)ccc1OCc1cn(-c2ccc([N+](=O)[O-])cc2)nn1`, for which the growth in the test with HCT-15 colon was 96.2%; in the test with HT29 colon, 98.1%; in the test on SNB-75 CNS, 83.9%; in the test on SNB-19 CNS it was 97.4%; in the test with U251 CNS it was 86.4%; with PC-3 prostate, 78%. Moreover, the growth with SK-MEL-5 melanoma was 76.1%; in the test with UACC-62 melanoma it was 69.3%; in the test on LOX IMVI melanoma, 89.5%; in the test on SK-MEL-28 melanoma it was 102%; with SK-MEL-2 melanoma, 92%; with EKVX NSCLC, 75.3%. The growth was 91.7% with SN12C renal; 60.6% in the test with UO-31 renal; 92.7% in the test on TK-10 renal; 90.7% in the test on ACHN renal; 96.7% in the test with CAKI-1 renal; 82% with A498 renal. Also, the growth in the test on CCRF-CEM leukemia was 84.9%; with MOLT-4 leukemia it was 79.3%.

As for `COc1ccc2c(c1)CC[C@@H]1[C@@H]2CC[C@]2(C)C3C(=CCC4C(=O)N(c5ccccc5)C(=O)C43)C[C@@H]12` (stereo not given in full), the growth was 88.5% in the test on HCT-15 colon; 71.3% in the test on HT29 colon; 79.8% with SNB-75 CNS; 108% in the test with SNB-19 CNS; 87.5% in the test on U251 CNS; 51.1% with PC-3 prostate. The growth with SK-MEL-5 melanoma is 89.9%; with UACC-62 melanoma, 64.5%; in the test with LOX IMVI melanoma it was 83.6%; in the test on SK-MEL-28 melanoma it was 105%; in the test on SK-MEL-2 melanoma, 95.7%; in the test on EKVX NSCLC, 93%. Further, the growth in the test on SN12C renal is 108%; in the test with UO-31 renal, 74.3%; in the test with TK-10 renal it was 105%; in the test with ACHN renal, 80.8%; in the test on CAKI-1 renal, 71.7%; with A498 renal it was 114%. Moreover, the growth with CCRF-CEM leukemia is 66.7%; with MOLT-4 leukemia, 74.2%.

Source of the values: PubChem BioAssay (NCI).
